Active and inactive are the calls of the source. The call rests on the fitted dose curve; in most records, active means well fitted cell-killing curve with a large enough effect in the repeat runs; inconclusive means weak or mixed curves, or effect the other way; inactive means flat fitted curve, though single readings scatter.

A short description of the test: qHTS assay to identify small molecule HDAC inhibitors - cell viability counter screen (AID 1259365). Further: nearly all actives have a fitted effect of over 50% in size. Particulars: HCT-116 viability, CellTiter-Glo ATP luminescence, 2 h; series mostly up to 92.4 µM. An excerpt: U.S. Tox21 Program National Center for Advancing Translational Sciences [NCATS] NIH Chemical Genomics Center [NCGC] U.S. Environmental Protection Agency [EPA] National Institutes of Environmental Health Sciences [NIEHS] National Toxicology Program [NTP] U.S. Food and Drug Administration [FDA] Tox21 Assay Overview: Histone deacetylases (HDACs) are a group of epigenetic enzymes that regulate gene expression by histone deacetylation. HDACs are capable of introducing epigenetic modifications and such aberrations contribute to the onset and progression of several human diseases, thus making HDACs a popular therapeutic target. For identifying endogenous class I/II HDAC inhibitors a homogenous, luminogenic HDAC I/II cell based assay was used to measure the relative activity of class I and II HDACs from cells. Wild type HCT-116 cells were used to screen Tox21 compound libraries for identifying class I/II HDAC inhibitors.
Tox21 Assay Protocol Summary: HCT-116 cells were dispensed at 1,500 per well in 5uL of culture medium into white solid bottom 1536-well plates (Greiner Bio-One, Monroe, NC) using a Multidrop Combi (Thermo Scientific, Waltham, MA) dispenser. The assay plates were incubated at 37 C and 5% CO2 for an overnight, and then 23nL of compounds dissolved in DMSO and positive control were transferred using a Pintool station (Wako, San Diego, CA). The assay plates were incubated at 37C and 5% CO2 for 2hr. After compound treatment, 4uL of CellTiter-Glo reagent (Promega Corporation, Madison, WI) was added to each well of the assay plates using Flying Reagent Dispenser (FRD, Aurora Discovery, San Diego, CA) and incubated the assay plates at room temperature for 30min. The luminescence signal was quantified using a ViewLux plate reader (Perkin Elmer, Shelton, CT).
(Quantitative high-throughput screening tests each substance at several concentrations.)
As to `CCOCCn1c(N2CCCN(C)CC2)nc2ccccc21`, the compound was classed as inactive.
In the case of `C/C(=C\C(C)CC(C)CC(C)C)C1CC(=O)OC1=O` (stereo not given), the outcome was inactive.
As to `N#CCCCC(C#N)CCC#N` (stereo not given), the result was inactive.
Turning to `CCC[Si](OC)(OC)OC`, the compound was classed as inactive.
In the case of `O=C1c2ccccc2C(=O)c2c1ccc(O)c2O`, the compound was classed as inactive.
Regarding `O=C(O)COCC(=O)O`, the outcome was inactive.
Take `CC(C)CC(C)(C)C`: the compound was classed as inactive.
With `C[Si](C)(C)O[Si](C)(C)O[Si](C)(C)C`, the compound was called inactive.
`O=C(O)c1c2ccccc2cc2ccccc12`: the compound was classed as inactive.
As to `c1ccc(CCNc2nc(-c3ccccc3)cs2)cc1`, the call was inactive.
Regarding `Cc1c(Cl)cccc1Nc1ccccc1C(=O)O`, the result was inactive.
For the compound `O=C(Cl)c1ccc(F)c(Cl)c1`, the call was inactive.
`CC1(C)CC(=O)CC(C)(C)N1`: the compound was called inactive.
`COc1ccc(C(=O)c2ccc(C)cc2)c(O)c1`: the result was inactive.
For the compound `CC1(C)CC(O)CC(C)(C)N1[O]`, the call was inactive.
Regarding `CCOC(OCC)OCC`, the result was inactive.
As to `FC1(F)C(F)(F)C(F)(F)C2(F)C(F)(C1(F)F)C(F)(F)C(F)(F)C1(F)C(F)(F)C(F)(F)C(F)(F)C(F)(F)C12F` (stereo not given), the call was inactive.
For `Nc1ccccc1Nc1ccccc1`, the result was inactive.
`Nc1nc(Cl)nc2c1ncn2[C@H]1C[C@H](O)[C@@H](CO)O1`: the call was inactive.
For `Cc1cc(N)n(-c2ccccc2)n1`, the result was inactive.
For `CCCCCC1CCC(=O)O1` (stereo not given), the compound was classed as inactive.
For the compound `C=Cc1ccc(C=C)cc1`, the compound was called inactive.
Take `CCCC(=O)OCc1ccccc1`: the compound was called inactive.
On to `O=C(c1ccco1)N1CCNCC1`, for which the result was inactive.
Turning to `COc1ccc(C(=O)Nc2ccccc2)cc1[N+](=O)[O-]`, the compound was classed as inactive.
Under `COc1ccc(/C(C)=C/C(=O)O)c(OC)c1` stands “inactive”.
On to `Cc1cc(C)c(C)c(O)c1`, for which the result was inactive.
On to `CC(=O)Nc1ccn(C2COC(COC(=O)c3ccccc3)O2)c(=O)n1` (stereo not given), for which the call was inactive.
Turning to `CCCN(C1CCN(C(=O)C2CCNCC2)CC1)[C@@H]1CCc2ccc(OC)cc2C1`, the compound was called inactive.
For `CC(=O)c1cccnc1`, the result was inactive.
Turning to `CC(=O)Oc1cccc2c1C(=O)c1c(OC(C)=O)cc(C(=O)O)cc1C2=O`, the compound was called inactive.
Under `CC(=O)OCC(=O)[C@@]1(O)CC[C@H]2[C@@H]3CCC4=CC(=O)C=C[C@]4(C)[C@@]3(F)[C@@H](O)C[C@@]21C` stands “inactive”; under `COc1ccc(/C=C/c2cc(OC)cc(=O)o2)cc1`, “inactive”; under `OCCCO`, “inactive”.
Regarding `CCCCCCCCS`, the call was inactive.
With `Cc1c(-c2cccnc2)c2ccccc2n1CCCCC(=O)O`, the call was inactive.
Take `CCC(CC)C(=O)O`: the compound was classed as inactive.
Consider `CCOc1ccc(NC(C)=O)cc1N`, for which the result was inactive.
`O=C(O)c1ccncc1`: the result was inactive.
For `CC(C(=O)O)c1ccc2c(c1)Cc1cccnc1O2` (stereo not given), the call was inactive.
